The source of these data is PubChem BioAssay AID430 (Sanford-Burnham Center for Chemical Genomics, 2006).

The whole screen tested about 63,000 compounds, of which about 1,100 (1.7%) were called active. This is one part of a sample in which actives are shown more often than they occur. Results with a measured potency or affinity are listed apart. Unmarked numbers belong to inactive results. Cut-off read from the data, not from the text of the source: active = cytotoxicity above about 50%; inactive = the rest.

The experiment in a line: HPDE-C7 pancreatic duct cell viability loss – fluorescence, HTS (AID 430).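 Note: cells exposed to compound for 48 hours before viability readout; 0% = vehicle and 100% = reference cytotoxic drug.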 Conditions: HPDE-C7 pancreatic duct cells viability, at 10 µM, hits give high values.
With `CCN(CC)CCn1c(OC)cc(=O)[nH]c1=O`, the cytotoxicity was -2.5%.
In the case of `CCOC(=O)CC(=O)CSc1nc2sc(C)cc2c(=O)n1Cc1ccco1`, the cytotoxicity was -13.3%.
Regarding `N#CC1=C(N)Oc2c(ccc3cccnc23)C1c1cccnc1` (configuration not stated), the cytotoxicity was 62.4% (active).
In the case of `COc1ccc(CN(C2CCCC2)S(=O)(=O)c2ccc(-n3cnnn3)cc2)cc1OC` it was -39.1%.
As for `CCn1c(SCC(=O)N2CCCCC2)nnc1-c1ccc(S(=O)(=O)N2CCN(C)CC2)cc1`, the figure is -22%; as for `COc1ccc(C(O)C(CN2CCOCC2)c2ccccc2)cc1F` (configuration not stated), -2.2%; as for `CCn1c(COc2cccc(C)c2)nnc1SCC(=O)N1CCCC1`, -3.1%.
In the case of `O=C(COC(=O)CCOc1ccccc1)Nc1ccc(Cl)cn1` it was 0.1%; in that of `Clc1ccc(OCc2nc(-c3ccccn3)no2)c(Br)c1`, 4.3%; in that of `O=C(COc1cnc2ccccc2n1)NCCC1=CCCCC1`, -1.1%.
Regarding `O=C(c1cc(-c2cccs2)on1)N1CCc2ccccc2C1`, the cytotoxicity was 2.3%.
Regarding `c1cncc(-c2nn3cnnc3s2)c1`, the cytotoxicity was 3.2%.
`O=C(Nc1cc(C(F)(F)F)ccc1N1CCOCC1)c1ccco1`: the cytotoxicity is 1.1%.
As for `CCOC(=O)c1[nH]c(C)c(C(=O)NCc2ccc(C)cc2)c1C`, the cytotoxicity is -17.6%.
As for `COc1ccccc1N1CCN(C(=O)c2cc3n(n2)C(C(F)(F)F)CC(c2ccco2)N3)CC1` (configuration not stated), the figure is -21.5%; as for `O=C(C1CCN(Cc2ccc(F)cc2)CC1)N(CCO)Cc1ccccc1`, 2.8%; as for `O=C(CCC1CCCC1)N1CCN(C(=O)COc2ccccc2)CC1`, 8.2%.
For the compound `Cc1cccc(OCc2nnc(SCC(=O)Nc3cc(C)on3)n2C)c1`, the cytotoxicity was -0.4%.
In the case of `COc1ccc(C(C)=O)c2c(O)cccc12` it was 9.1%.
`Brc1ccc(C2=Nn3c(nnc3-c3n[nH]c4c3CCC4)SC2)cc1`: the cytotoxicity is 61.4% (active).
As to `COCCn1c(N)c(C(=O)NCC2CCCO2)c2nc3ccccc3nc21` (configuration not stated), the cytotoxicity was 11.4%.
In the case of `COc1ccc(-c2cc(-c3ccccc3O)[nH]n2)cc1OC` it was 51.6% (active).
Take `CCN(CCNC(=O)c1cccc(N2CCCC2=O)c1)c1ccccc1`: the cytotoxicity is -9.5%.
Consider `Nc1c(S(=O)(=O)c2cccc(Cl)c2)c2nc3ccccc3nc2n1CCN1CCOCC1`, for which the cytotoxicity was -2%.
As for `Cc1cc(C(=O)N2CC(C)CC(C)C2)n(-c2ccccc2)n1` (configuration not stated), the figure is -6.9%; as for `CC(C)(C)NC(=O)CSc1nnc(-c2ccco2)n1Cc1ccco1`, -15.8%.
In the case of `COc1cc(NC(=O)c2ccco2)c(OC)cc1NC(=O)c1cc(OC)c(OC)c(OC)c1` it was 52.3% (active).
In the case of `COc1ccc(Cn2nnnc2CN2CCC(c3nc4ccccc4s3)CC2)cc1` it was -9.8%; in that of `CCCCc1ccc(NC(=O)COCC)cc1`, -12.8%.
Regarding `COc1cccc(C2=NOC(C(=O)NC(C)C)C2)c1` (configuration not stated), the cytotoxicity is -3.9%.
In the case of `C(=C\c1ccccc1)/CSc1nnc(-c2cnccn2)n1Cc1ccco1` it was -10.9%; in that of `CC(C)CCn1nnnc1C(c1ccccc1F)N1CCC(C(N)=O)CC1` (configuration not stated), -13.3%.
`CCC(=O)Nc1nnc(-c2ccco2)o1`: the cytotoxicity is -23.7%.
With `COC(=O)c1c(C)nn(-c2ccccc2)c1N`, the cytotoxicity is 4.7%.
As for `COc1ccc(CCNC(=O)COc2nsnc2N2CCOCC2)cc1OC`, the figure is -12.4%; as for `O=C(Nc1cccc(C(F)(F)F)c1)C1CCCN(S(=O)(=O)c2cnc[nH]2)C1` (configuration not stated), -7.5%.
Regarding `C=CCN1C(=O)c2ccccc2Sc2ccc(C(=O)N3CCN(C)CC3)cc21`, the cytotoxicity was -17.1%.
With `COc1ccc(Cc2nc(-c3ccc(NC(=O)c4cccnc4)cc3)no2)cc1`, the cytotoxicity is 27.4%.
Regarding `COc1cccc(-c2nc(-c3ccc(NC(=O)c4cccnc4)cc3)no2)c1`, the cytotoxicity was 70.7% (active).
For `COC(=O)c1[nH]c2c(c1C)C(=O)CC(c1ccccc1)C2` (configuration not stated), the cytotoxicity is 45.6%.
As for `Cc1cc(C)c2c(CN3CCN(Cc4ccc5c(c4)OCO5)CC3)cc(=O)oc2c1C`, the cytotoxicity was 44.1%.
Regarding `CCCCOC(=O)n1c(=O)oc2cc(S(=O)(=O)N3CCCCC3)ccc21`, the cytotoxicity is 4.7%.
In the case of `Oc1c(/C=N/c2ncn[nH]2)ccc2ccccc12` it was 54.2% (active); in that of `CCC(C)Oc1cccc(OCCCCN2C(=O)NC(C)(C)C2=O)c1` (configuration not stated), 8.5%; in that of `O=C(c1ccccc1)c1ccc(OCC(O)CN2CCOCC2)cc1` (configuration not stated), 6.6%.
In the case of `Cn1nc(-c2ccc(N3CCCCC3)c(NC(=O)c3ccco3)c2)c2ccccc2c1=O` it was 64.9% (active); in that of `CCn1c(C2CC(=O)N(Cc3ccccc3)C2)nc2ccccc21` (configuration not stated), -14.7%.
As for `Cn1nnc(NC(=O)c2ccccc2F)n1`, the figure is -4.8%.
Take `C=CCn1c(SCC(=O)C(C)(C)C)nnc1-c1cccs1`: the cytotoxicity was -5.8%.
As for `COc1ccc(S(=O)(=O)Nc2cccc(Cl)c2)cc1OC`, the figure is 13.9%.
In the case of `O=C(O)C1C2CCC(C2)C1C(=O)Nc1nc2ccccc2s1` (configuration not stated), the cytotoxicity was -5.1%.
In the case of `COc1ccc(N2C(=O)CCC(C(=O)c3ccccc3)=C2C)cc1` it was -2.2%; in that of `Fc1cccc(Cl)c1Cn1nnc(-c2ccc3c(c2)OCO3)n1`, -6.1%.
In the case of `N#CCCCN1C(=O)C(O)(CC(=O)c2ccc3c(c2)OCCO3)c2ccccc21` (configuration not stated), the cytotoxicity is -27.8%.
In the case of `CCC(=O)N1CC23C=CC(CC2CC12CCCCC2)O3` (configuration not stated) it was -6.8%; in that of `CCC(C)n1cnc2c(c1=O)c1nc3ccccc3nc1n2Cc1ccc2c(c1)OCO2` (configuration not stated), 26.8%.
As for `COc1cccc(N2CCN(c3ncnc4c3[nH]c3ccc(F)cc34)CC2C)c1` (configuration not stated), the figure is 114% (active).
Turning to `C=CCn1c(C)cc(C(=O)CSc2nnc(Cc3ccccc3)o2)c1C`, the cytotoxicity was -20.7%.
As to `COC(=O)c1ccc(Oc2cc(C)nc(NCc3ccccc3)n2)cc1`, the cytotoxicity is -4.2%.
For the compound `O=c1[nH]nnc2c1sc1nc(N3CCOCC3)c3c(c12)CCCC3`, the cytotoxicity was 30.8%.
As for `CCCSc1ccc2nc(NC(=O)OC)[nH]c2c1`, the figure is 67.1% (active).
`COc1cccc(NC(=O)CSC2=C(C#N)C(c3ccco3)C3=C(CCCC3=O)N2)c1` (configuration not stated): the cytotoxicity was 22.1%.
As for `O=C(Nc1ccc(-c2nc3ncccc3o2)cc1)c1ccco1`, the figure is 1.1%; as for `Nc1c(S(=O)(=O)c2cccc(Cl)c2)c2nc3ccccc3nc2n1/N=C/c1ccc(O)c(O)c1`, 117% (active).
Take `Cc1cc(C)n(-c2ccc(C(=O)NC(C)C)cc2)n1`: the cytotoxicity is -1%.
In the case of `COc1cccc(-c2cc(C(=O)N3CCN(c4ncccn4)CC3)c3ccccc3n2)c1` it was -4.1%; in that of `CCC(=O)Nc1ccc2c(c1)ncn2-c1ccccc1OC`, -35.6%; in that of `O=C(Nc1nnc(-c2cccs2)o1)c1ccco1`, -23%.
As for `COc1cccc(N2CCN(CC(=O)c3c[nH]c4ccc(OC)cc34)CC2C)c1` (configuration not stated), the figure is 9.5%; as for `CSc1nc2sc3c(c2c2nnnn12)CCC3`, 7.6%.
`CC1CC(C)CN(c2oc(-c3ccccc3Cl)nc2C#N)C1` (configuration not stated): the cytotoxicity is 2.5%.
In the case of `O=C(Nc1nc(-c2ccncc2)cs1)c1ccco1`, the cytotoxicity is 9.1%.
In the case of `CCOc1ccccc1OCCCCN1CCCC1` it was 3%; in that of `CCOC(=O)N1CCN(C/C(C)=C/c2ccccc2)CC1`, -6%.
In the case of `CC(=O)NC(c1ccco1)c1ccc2cccnc2c1O` (configuration not stated) it was 31.1%; in that of `CN(C)CCN(Cc1ccccc1)c1ccnc(N(C)C)c1C#N`, -24.4%; in that of `COc1cc(C2Nc3cccc4cccc(c34)N2)cc(OC)c1O`, 56.8% (active).
As for `CSc1nc(N)nc(SCC(=O)c2ccccc2)c1C#N`, the figure is 13.7%.
On to `CS(=O)(=O)c1ccc2nc(NC(=O)Cc3ccccc3)sc2c1`, for which the cytotoxicity is 0.9%.
In the case of `COc1cccc(CNC(=O)Cn2cccc2)c1` it was -4.3%; in that of `COc1cc(C2C(C(=O)c3ccc(C)o3)=C(O)C(=O)N2c2cc(C)on2)ccc1O` (configuration not stated), -0.7%; in that of `Cc1ccc(Cn2c(=N)c(C(=O)NCc3ccco3)cc3c(=O)n4ccccc4nc32)cc1`, -10.8%.
As for `Cc1nc2ccc(F)cc2cc1C(=O)NCC1CCCO1` (configuration not stated), the figure is 14.8%; as for `Cc1ccc2c(c1)-c1ccccc1S(=O)(=O)N2`, 10.1%; as for `O=C(c1cc(-c2ccncc2)nc2ccccc12)N1CCN(c2ccccn2)CC1`, 56.1% (active).
In the case of `CCOCCCNC(=O)CSc1ccccc1` it was -13.6%; in that of `NC(=O)CSc1nc2ccccc2n1-c1ccccc1`, -1.9%.
For the compound `CCN=C1SC(CC(=O)Nc2ccc(C(F)(F)F)cc2)C(=O)N1CC` (configuration not stated), the cytotoxicity is -10.9%.
In the case of `CN1CCCN(CC(O)COCc2cccs2)CC1` (configuration not stated) it was 0.9%.
As for `CC(=O)Oc1c(S(=O)(=O)c2ccc(C)cc2)c(C)nn1C(C)(C)C`, the figure is 12.6%; as for `COc1nc(-c2ccccc2)cc(C(F)(F)F)n1`, -11.8%.
In the case of `COc1ccc(Cc2nc(-c3ccccc3)no2)cc1`, the cytotoxicity was -1.1%.
In the case of `O=C(CC1c2ccccc2Oc2ccccc21)NCc1ccco1` it was -3.4%.
Consider `CCOc1ccc2nc(NCCNC(=O)C3CC3)c(C)cc2c1`, for which the cytotoxicity was -13.7%.
In the case of `O=C(CCn1c(=O)oc2ccccc21)N1CCN(c2ccccc2Cl)CC1` it was 56.7% (active); in that of `COc1ccc(C2CC(=O)C3=C(C2)NC(C)=C(C#N)C3c2ccc(N(C)C)cc2)cc1` (configuration not stated), -4.4%.
In the case of `Cc1[nH]c2ccc(-c3nnc(SCC(=O)c4ccc(F)cc4)o3)cc2c1C` it was 1.7%.
